HCV inh = qHTS Assay for Inhibitors of Hepatitis C Virus (HCV); Huh7.5.1 HCVcc-Cre infection, luciferase reporter, 44 h; Potency, µM (top dose mostly 41.8 µM), for inactives: at the highest dose activity change, negative = inhibition, hits mostly inhibitors; hit rate 3.4% among 340,000; AID 651820, 2012
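A cell-based infection assay in which seeded cells (1,000 per well) receive test compound after 4 h, are inoculated with HCVcc-Cre at approximately 0.5 moi, and are incubated 44 h before luminescence detection.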
FMDV inh = High Throughput Screening for Foot and Mouth Disease Virus Antivirals; Potency, µM (series often up to 57.9 µM), for inactives: at the highest dose activity change, negative = inhibition, hits mostly inhibitors; hit rate 1.2% among 410,000; FMDV antiviral cell-based qHTS; calls by dose curve; tested in HEK293T cells; note: read-out not given here; nearly all actives have a fitted effect of over 45% in size
Sm TGR inh = qHTS Assay for the Inhibitors of Schistosoma Mansoni Peroxiredoxins. Schistosoma mansoni thioredoxin glutathione reductase (TGR), Q962Y6. purified TGR, DTNB reduction, TNB absorbance 405 nm. hit rate 3% among 360,000. Potency, µM (top dose mostly 114 µM), for the others: top-dose activity change, negative = inhibition, actives largely listed as inhibitors; note: nearly all actives have a fitted effect of over 60% in size
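First, TGR (20 nM dispensed) and NADPH were mixed with compound. Second, a 15 min room-temperature incubation followed. Third, further NADPH and then DTNB were added to start the reaction. Finally, TNB absorbance was monitored kinetically.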
RE007 growth inh = qHTS Assay for Inhibitors of the HIV-1 protein Vpr; S. pombe RE007 Vpr strain, BacTiter-Glo ATP luminescence, 24 h; Potency, µM (top dose mostly 92.2 µM), without a hit: top-dose activity change, negative = less growth, usual class: inhibitors; hit rate 0.21% among 360,000; active = well fitted falling curve with a large enough effect; inconclusive = small, poorly fitted or top-dose-only effect; inactive = no such curve, though single readings can be large or run the other way; note: nearly all actives have a fitted effect of over 50% in size
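Fission yeast strain RE007, carrying one chromosomally integrated HIV-1 vpr copy, was seeded at OD 0.01 in PMG+AL medium with 23 nL pinned compound. After 24 h at 30 °C and 99% humidity, viability was read by BacTiter-Glo luminescence.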
LASV entry inh = qHTS for Inhibitors of binding or entry into cells for Lassa Virus. Lassa virus pseudotype entry inhibition, cell reporter. hit rate 1.2% among 300,000. Potency, µM (series often up to 37.9 µM), for inactives: at the top dose activity change, negative = inhibition, actives largely listed as inhibitors. AID 540256, 2011; calls by dose curve; tested in HEK293 cells; note: nearly all actives have a fitted effect of over 50% in size
Marburg entry inh = qHTS for inhibitors of binding or entry into cells for Marburg Virus. Marburg virus pseudotyped entry inhibition, cell reporter. hit rate 1.8% among 300,000. Potency, µM (titrated, usually from 37.8 µM), without a hit: top-dose activity change, negative = inhibition, most hits filed as inhibitors; calls by dose curve; tested in HEK293 cells
* = called active by the depositor; ? = inconclusive; · = not tested or not shown; [ ] = remark or other dose. Sampled rows, rich in hits. Any-hit rate of the full collection: about 7.2%. Unless noted, calls come from the whole dose curve; as a rule, active = well fitted curve in the direction sought with a large enough effect; inconclusive = small, poorly fitted or top-dose-only effect, or another doubt; inactive = no such curve, though single readings can be large; an effect the other way counts as inactive or inconclusive. % is set by controls: 0 for no effect and ±100 for the full control effect; potency is the fitted concentration of half-maximal effect.

SMILES	HCV inh	FMDV inh	Sm TGR inh	RE007 growth inh	LASV entry inh	Marburg entry inh
COc1cccc(NC(=O)C2CCCN(S(=O)(=O)c3cn(C(C)C)cn3)C2)c1 (stereo unspecified)	·	5.7%	2.9%	·	5.1%[46.1 µM]	·
CC(C)CON=C1C[C@@H](O)[C@@H](O)[C@@H]2[C@H]3C(=O)N(C[C@@H]4CCCO4)C(=O)[C@@H]3CC[C@H]12	·	·	·	·	·	-9.9%[14.2 µM]
O=C(CN1CCN(c2ccccc2)CC1)Nc1ccccc1Cl	0.7%	-20.0%	7.6%	-5.7%	·	·
NC(CC(=O)Nc1ccc(Oc2cc(F)c(F)cc2Br)cc1)C(=O)O (stereo unspecified)	·	-9.8%	·	·	·	·
Cc1ccccc1-c1nc(CS(=O)CC(=O)NC(C)CCc2ccccc2)c(C)o1 (stereo unspecified)	-3.8%	-12.3%	0.141µM*	1.2%	·	·
COc1ccc(C(=O)C(CCCCC(CN(C)C)C(=O)c2ccc(OC)cc2)CN(C)C)cc1 (stereo unspecified)	3.55µM*	-8.7%	-38.4%	4.5%	?	?
CCCCNC(=O)COC(=O)c1c2c(nc3ccccc13)/C(=C/c1cccs1)CC2	2.24µM*	19.5%	-12.9%	27.4%	?	?
O=C1c2ccccc2C(=O)c2c1ccc1c(=O)n(-c3ccccc3)[nH]c21	?	-23.3%	-1.1%	-10.6%	8.3%	-18.3%
C/C(=N\NC(=O)c1c[nH]c2ccccc12)c1ccccn1	?	8.4%	1.7%	1.3%	2µM*	?
Cc1nc2ncnn2c(N2CCC(C(=O)NC3CCCC3)CC2)c1Cc1ccccc1	?	-28.7%	3.1%	3.5%	?	-21.2%
COc1ccc(CCNC(=O)c2ccc(Cl)c(S(=O)(=O)N3CCCCCC3)c2)cc1	2.82µM*	14.1µM*	5.3%	-11.7%	·	·
COc1ccc(CNC(=O)CN2C(=O)COc3ccc(S(=O)(=O)Nc4ccccc4)cc32)cc1	·	21.4%	3.1%	·	-7.3%[46.1 µM]	·
O=C(COC(=O)c1ccccc1)Nc1ncc([N+](=O)[O-])s1	-1.3%	11.4%	·	-22.4%	?	-17.6%
O=C(Cn1c(=O)c2cccn2c2ccccc21)Nc1cc(F)ccc1F	11.2µM*	6.4%	3.7%	1.8%	?	·
Oc1cc2c(cc1O)C1c3ccc(O)c(O)c3OCC1(O)C2 (stereo unspecified)	-16.1%	?	0.708µM*	-22.7%	·	·
c1ccc(CNc2nc(-c3cccnc3)nc3ccccc23)cc1	?	?	?	-14.6%	·	·
CCSc1ccccc1C(=O)n1nnc2ccccc21	?	?	20µM*	20.9%	-4.0%	-21.1%
CC[N+](C)(CC)CCOC(=O)[C@@](O)(c1ccccc1)C1CCCCC1	·	·	·	·	·	22.0%
CCOC(=O)[C@H]1CCCN(c2nc3ccccc3nc2[C@@H](C#N)C(=O)O[C@@H](C)COC)C1	·	·	·	·	·	-1.9%
Cc1ccc(C)c(COC(=O)c2cc([N+](=O)[O-])ccc2N2CCOCC2)c1	12.6µM*	-26.8%	-0.4%	1.9%	?	?
COc1cc2sc3ccc(-c4ccc(CN5CCOCC5)cc4)cc3c(=O)c2cc1OC	-20.1%	31.6µM*	·	5.7%	·	·
O=C(Cn1nnc(-c2ccc(C(F)(F)F)cc2)n1)NCCc1ccccc1	·	-17.5%	17.5%	·	17.7%[46.1 µM]	-2.2%[46.1 µM]
CC(=O)O[C@@H]1C[C@@]2(C)C(c3ccoc3)C[C@H]3O[C@]32[C@]2(C)C(=O)C(O)=C3C(C)(C)C(=O)C=C[C@]3(C)C12 (stereo partly specified)	·	25.1µM*	·	·	·	·
CCOc1ccccc1C(=O)Nc1cccc2cccnc12	11.2µM*	8.2%	0.0%	-7.1%	4.4%[46.1 µM]	?
Cc1cccn2c(=O)c3cc(S(=O)(=O)c4ccccc4)c(=N)n(Cc4ccco4)c3nc12	6.7%	18.2%	-25.4%[57.1 µM]	3.7%	4.7%[46.1 µM]	6.8%[46.1 µM]
SMILES	HCV inh	FMDV inh	Sm TGR inh	RE007 growth inh	LASV entry inh	Marburg entry inh
CC(=O)N1c2ccc(S(=O)(=O)NCC3CCC(C(=O)Nc4ccc(C)c(C)c4)CC3)cc2CC1C (stereo unspecified)	·	17.8µM*	-0.8%	·	7.2%[46.1 µM]	·
COc1ccccc1NS(=O)(=O)c1ccc(/C=C/C(=O)O)cc1	21.9%	1.5%	4.6%	1.3%	-1.7%[46.1 µM]	1.1%[46.1 µM]
COc1cccc(-c2nc(CS(=O)CC(=O)NC(C)CCc3ccccc3)c(C)o2)c1 (stereo unspecified)	?	-17.2%	10µM*	-6.5%	·	·
O=C(OCc1cc(Cl)ccc1OC(F)F)c1ccc([N+](=O)[O-])o1	·	·	12.6µM*	·	·	·
CCOc1ccc(-n2c(Cc3ccccc3)nnc2SCc2nc(-c3ccccc3C)no2)cc1	·	0.0%	6.2%	·	1.0%[46.1 µM]	-15.5%[46.1 µM]
COC(=O)c1oc2ccc(Br)cc2c1NC(=O)CCN1CCOCC1	2.4%	0.1%	0.0%	-5.9%	2.8%	?
CC(c1ccccc1)N1CCN(C(=O)CCl)CC1 (stereo unspecified)	?	?	44.7µM*	-8.3%	?	?
CCOc1ccc(CN(C(=O)c2nc(SC)ncc2Cl)C2CCS(=O)(=O)C2)cc1 (stereo unspecified)	·	-23.6%	14.5%	·	-8.6%[46.1 µM]	-13.7%[46.1 µM]
CC[N+](CC)(CC)CCOc1ccc(/C=C\c2ccccc2)cc1	·	-25.8%	·	·	·	·
O=C(CSc1nnc(COc2ccccc2F)n1-c1ccccc1)NCc1ccco1	-12.4%	-3.5%	39.8µM*	4.9%	6.0%	22.1%
CCCCNC(=S)Nc1ccc(SC(F)F)cc1	11.2µM*	0.0%	5.6%	9.5%	?	?
CCOC(=O)C1(CCc2ccccc2)CCN(C2CCSCC2)CC1	7.7%	-13.9%	11.2µM*	-2.2%	?	10µM*
O=C(/C=C/c1cn(-c2ccccc2)nc1-c1cccnc1)c1ccco1	?	14.1µM*	-22.9%	-3.2%	10µM*	?
CCOC(=O)C1CCN(C(=O)CS(=O)Cc2nc(-c3ccc(C)cc3)oc2C)CC1 (stereo unspecified)	-10.4%	-10.8%	3.98µM*	0.1%	·	·
COc1cc(NC(=O)c2ccccc2)c(OC)cc1Cl	?	0.0%	2.4%	-25.7%	-0.3%	0.0%
CCN(CCO)C(=O)c1cnn(-c2ncc3c(n2)-c2ccccc2CCC3)c1C1CC1	·	37.9%	·	·	·	·
Cc1ccc(S(=O)(=O)CNC(=S)c2cccc(Cl)c2)cc1	7.8%	-9.3%	3.55µM*	-11.4%	-3.6%	15.2%
COc1ccc(CNC(=O)CCS(=O)(=O)c2cccc3nonc23)cc1	-3.1%	7.5%	12.6µM*	-8.8%	-8.8%	-17.9%
CCc1ccc(NCc2cc3ccc(OC)cc3n(CC(=O)Nc3ccc(C(C)C)cc3)c2=O)cc1	·	-2.4%	33.9%	·	-1.1%[46.1 µM]	·
COc1ncc2nc(-c3ccc(F)cc3)c(=O)n(-c3ccccc3)c2n1	·	-11.6%	·	·	·	·
CN(CCc1ccccc1)C(c1cc2ccccc2o1)c1nnnn1C(C)(C)C (stereo unspecified)	·	-26.5%	·	3.3%	·	·

Source: PubChem BioAssay (National Center for Advancing Translational Sciences (NCATS))
